# Experimental data taken from article PMC4336329 (PLoS ONE, 2015).
# In all, about 310,000 compounds went through this assay and about 14,000 (4.5%) showed an effect of 50% or more. The effect is printed as a negative number. The entries come from a sample that favours strong results as a whole.
# Molecular target: human ether-à-go-go-related gene (hERG) potassium channel (human, UniProt Q12809)
# Experiment: primary screen, population patch clamp on CHO cells stably expressing hERG; higher = less effect of the substance
# 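Further: peak tail current of the secondary pulse compared with the same well before compound.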
# Sequence of human ether-à-go-go-related gene (hERG) potassium channel (Q12809 whole entry, looked up): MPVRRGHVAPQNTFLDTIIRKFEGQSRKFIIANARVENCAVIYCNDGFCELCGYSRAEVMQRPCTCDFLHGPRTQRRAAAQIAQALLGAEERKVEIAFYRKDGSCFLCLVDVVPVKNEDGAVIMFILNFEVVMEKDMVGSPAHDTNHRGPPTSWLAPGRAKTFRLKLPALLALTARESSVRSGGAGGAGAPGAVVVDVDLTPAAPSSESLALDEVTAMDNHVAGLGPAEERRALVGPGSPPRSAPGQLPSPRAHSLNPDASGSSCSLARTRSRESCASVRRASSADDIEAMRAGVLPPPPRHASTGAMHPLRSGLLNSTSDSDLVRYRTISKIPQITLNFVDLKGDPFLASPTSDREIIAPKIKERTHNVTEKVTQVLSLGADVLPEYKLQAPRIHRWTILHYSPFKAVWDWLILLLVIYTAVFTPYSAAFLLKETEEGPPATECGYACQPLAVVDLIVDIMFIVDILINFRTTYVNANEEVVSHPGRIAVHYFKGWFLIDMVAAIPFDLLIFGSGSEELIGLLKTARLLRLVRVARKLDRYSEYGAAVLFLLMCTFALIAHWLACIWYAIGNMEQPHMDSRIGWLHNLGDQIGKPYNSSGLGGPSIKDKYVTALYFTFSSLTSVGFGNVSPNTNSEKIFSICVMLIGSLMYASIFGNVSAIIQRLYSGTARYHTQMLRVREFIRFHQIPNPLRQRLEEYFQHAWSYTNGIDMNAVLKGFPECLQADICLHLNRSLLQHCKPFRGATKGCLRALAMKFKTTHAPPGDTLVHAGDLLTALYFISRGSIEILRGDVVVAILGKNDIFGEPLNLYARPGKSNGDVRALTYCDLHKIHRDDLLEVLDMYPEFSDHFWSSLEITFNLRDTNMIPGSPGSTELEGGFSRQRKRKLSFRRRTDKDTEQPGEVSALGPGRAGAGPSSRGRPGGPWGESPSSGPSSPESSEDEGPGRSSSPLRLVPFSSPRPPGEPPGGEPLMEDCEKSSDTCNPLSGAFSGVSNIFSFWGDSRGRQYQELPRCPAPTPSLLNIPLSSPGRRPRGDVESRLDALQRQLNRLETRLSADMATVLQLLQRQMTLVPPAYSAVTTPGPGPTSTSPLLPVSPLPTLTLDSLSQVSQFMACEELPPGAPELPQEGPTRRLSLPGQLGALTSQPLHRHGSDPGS
row,SMILES,"hERG current change (%, negative = inhibition) at 10uM"
1,Cc1cccc(C(=O)N2CCC(c3nc(-c4ccc(S(=O)(=O)N5CCOCC5)cc4)no3)CC2)c1,-3.33%
2,Cc1cc(C)nc(-n2nc(C)cc2NC(=O)C(C)C)n1,16.9%
3,Cl.Clc1cccc(Nc2nc(N3CCOCC3)nc(N3CCOCC3)n2)c1,16.9%
4,CC(C)c1ccc(NC(=O)C(c2ccccc2)N2CCOCC2)cc1 (stereo not shown),-12.2%
5,O=C(O)C(=O)O.c1ccc(CNCCc2ccc3c(c2)OCO3)nc1,2.74%
6,CCN(CC)CCP(=O)(c1ccccc1)c1ccccc1,-15.2%
7,CC1CC(C)CN(CCCNC(=O)C2CCCN(c3ncnc4c3nc3n4CCCCC3)C2)C1 (stereo not shown),-14.1%
8,O=C(NCCCNc1ccc([N+](=O)[O-])cc1Cl)c1ccccc1F,-4.03%
9,O=[N+]([O-])c1ccc(S(=O)(=O)Nc2ccc(-c3ccc(N4CCCC4)nn3)cc2)cc1,-8.67%
10,COc1ccc(C2CC(c3ccc(C)o3)=NN2C(C)=O)cc1 (stereo not shown),7.14%
11,CC(NCc1ccc2c(c1)OCO2)C(=O)NC1CCCc2ccccc21.O=C(O)C(=O)O (stereo not shown),-22.6%
12,C=CCOc1ccc2ccccc2c1CNn1cn[nH]c1=S,-8.17%
13,CC(C)(C)NCc1cc(Cl)ccc1OCc1ccccc1F.Cl,-43.3%
14,C=CCNC(=O)CC(=O)N/N=C/c1ccc(F)cc1,-3.54%
15,CC(C)c1ccc(S(=O)(=O)N2CCN(C(=O)c3ccc(N4CCCC4)c([N+](=O)[O-])c3)CC2)cc1,-55.1%
16,COc1ccccc1/C=C/CN1CCCC(CO)(CCc2ccccc2)C1 (stereo not shown),-74.7%
17,Cc1cc(-c2ccc(Cl)cc2)n2nc(C)cc2n1,4.45%
18,Cl.Clc1ccccc1CSC1=NCCCN1,0.0434%
19,CN(C)c1ccc(NC(=O)CSc2nnc(-c3cccs3)n2Cc2ccco2)cc1,-39.4%
20,CN1CCN(C2=Cc3ccccc3Sc3cc(F)ccc32)CC1.O=C(O)/C=C\C(=O)O,-62.8%
21,Cc1ccc(NC(=O)c2cccc(S(=O)(=O)N3CCN(c4ccc(F)cc4)CC3)c2)nc1,-14.6%
22,O=C(Cc1cccs1)Nc1nnc(COc2ccccc2)s1,3.05%
23,Cc1occc1C(=O)N1CCN(c2ccc([N+](=O)[O-])cc2)CC1,-77.7%
24,CC(C)c1ccccc1OCCCN1CCCC1.O=C(O)C(=O)O,-33.1%

row,SMILES,"hERG current change (%, negative = inhibition) at 10uM"
1,O=C(Nc1ccccc1F)c1ccc2c(c1)OCO2,15.7%
2,Nn1c(SCC(=O)Nc2c(F)cc(F)cc2Br)nnc1C1CCCCC1,3.21%
3,CCCn1c(N)c(C(=O)CSc2n[nH]c(-c3ccc(C)cc3)n2)c(=O)[nH]c1=O,22.2%
4,CN1CCN(c2nc(-c3ccc(C(C)(C)C)cc3)nc3ccccc23)CC1.Cl,-2.05%
5,COC(=O)c1sc(N)c(C(=O)OC)c1CSc1nnnn1C,-12.2%
6,COc1ccc(C(=O)Nc2ccc(N3CCN(C(=O)c4ccccc4)CC3)cc2)cc1[N+](=O)[O-],-67.2%
7,COCCCNC(=O)CN(C1CCCCC1)S(=O)(=O)c1ccc(C)cc1,-0.742%
8,CC(=O)N1CCN(c2ccc(Nc3ncnc4c3oc3ccccc34)cc2)CC1.Cl,-65.9%
9,CCn1c(NC(=O)c2ccccc2)nc2ccccc21,4.47%
10,COc1ccc(/C(O)=C2\C(=O)C(=O)N(CCN(C)C)C2c2cc(OC)c(OC)c(OC)c2)c(C)c1 (stereo not shown),3.79%
11,COc1ccccc1NC(=O)CCN1C(=O)/C(=C/c2cc(OC)c(OC)c(OC)c2)SC1=S,13.8%
12,c1ccc(CCCCN2CCN=C2Nc2ccccc2)cc1,-42%
13,CCOCCCNS(=O)(=O)c1ccc(NC(=O)N2c3ccccc3Sc3ccccc32)cc1,3.13%
14,Cc1ccc(NC(=O)CCn2cnc3ccccc3c2=O)c(C)c1,6.65%
15,O=[N+]([O-])c1ccc(Sc2nccn2Cc2ccccc2)cc1,-59.5%
16,COc1cc(C=O)ccc1OCCSc1ccc(C)cc1,-3.13%
17,CCOc1ccc(CN2CCN(Cc3cnc(N4CCOCC4)s3)CC2CCO)cc1 (stereo not shown),-39.8%
18,CS(=O)(=O)c1ccccc1C(=O)Nc1cc(Cl)ccc1-n1cncn1,13.4%
19,CC1CN(C(=O)/C=C/c2ccc3c(c2)OCO3)CC(C)O1 (stereo not shown),-21%
20,CCOC(=O)N1CCN(C(=O)CSCC(=O)Nc2nc(-c3ccc(C)cc3)cs2)CC1,-14.1%
21,CCCNC(=O)N1CCN(c2nc(C(C)C)c3c(c2C#N)CC(C)(C)OC3)CC1,4.84%
22,N#Cc1ncc(-c2ccc3c(c2)OCCOCCOCCOCCOCCO3)nc1C#N,-75.3%
23,CCOc1ccc(S(=O)(=O)N(C)c2ccc(OCC(=O)NCc3cccnc3)cc2)cc1,-21.5%
24,O=C(Nc1nc2ccccc2[nH]1)c1ccc(Cl)c([N+](=O)[O-])c1,0.857%

row,SMILES,"hERG current change (%, negative = inhibition) at 10uM"
1,CCOc1ccc2[nH]c(=O)c(CN(CCN3CCCC3)C(=S)Nc3ccccc3OC)cc2c1,-49.7%
2,COc1ccc(C2c3ccc(O)cc3Oc3ncn4nc(-c5ccccn5)nc4c32)cc1OC (stereo not shown),-71.3%
3,O=C(c1cc(Cl)ccc1Cl)N1CCN(Cc2ccccc2)CC1,5.54%
4,Fc1ccc(-[n+]2nc(Nc3ccccc3)sc2-c2c(Cl)cccc2Cl)cc1.[Cl-],-64%
5,Cc1ccc(N2CCN(CCc3nc4cc(NC(=O)c5ccco5)ccc4n3C)CC2)cc1,-70.7%
6,Cc1ccc(C(=O)N2CCCC(c3nc4c(nnn4Cc4ccccc4)c(=O)[nH]3)C2)cc1 (stereo not shown),-62.4%
7,CCCCNC(=O)c1cccc(NC(=O)C(=O)c2ccccc2NC(C)=O)c1,-19.1%
8,O=[N+]([O-])c1ccc(CN2CCN(c3ccc([N+](=O)[O-])cc3)CC2)cc1,-74.1%
9,O=C1CCN(CCc2ccccc2)CCN1CCO,-4.16%
10,COCOc1cc(O)c(C(=O)/C=C/c2ccccc2)c(OCOC)c1,4.67%
11,CCOC(=O)N1CCN(Cc2nc3c(c(=O)n(C)c(=O)n3C)n2Cc2ccc(F)cc2)CC1,-36.2%
12,O=C(NCC1CCN(Cc2ccc(F)cc2)CC1)Nc1cc(F)ccc1F,-65.1%
13,CCOc1ncccc1C(=O)NNC(=O)c1ccc(NS(=O)(=O)c2cccs2)cc1,13%
14,COCCNC(=O)COc1ccc(C)c(C)c1,3.36%
15,CCN(CC(=O)NCc1cccs1)C(=O)CCC(=O)c1ccc(C)cc1,-46.9%
16,CCC(=O)N1CCN(c2nc(CC)nc3sc4c(c23)CCCC4)CC1,-71.7%
17,CN(CCO)c1nc(N)c2c(N)nc3c(c2c1C#N)CC(=O)N3C1CCCC1,-63.5%
18,CN1CCN(C2Cc3cc(F)ccc3Sc3ccc(Cl)cc32)CC1.O=C(O)/C=C\C(=O)O (stereo not shown),-44.8%
19,O=C(Nc1ccccc1-c1nnn(CC(=O)N2CCCc3ccccc32)n1)c1ccc(Cl)cc1,8.92%
20,Cc1cccc(OCC(=O)N2CCCc3ccccc32)c1,8.85%
21,COc1ccc(N2CCN(CCCNC(=O)C(=O)c3c(C)n(C)c4ccccc34)CC2)cc1,-64.1%
22,O=C1c2ccccc2C(=O)C1(CO)c1ccccc1,27.7%
23,O=C(C1CCC1)N1CCN(c2ccnc3cc(Cl)ccc23)CC1,-71.4%
24,CC(C)C(CCNCc1ccccn1)c1ccc(Cl)cc1 (stereo not shown),-41.6%

row,SMILES,"hERG current change (%, negative = inhibition) at 10uM"
1,Cc1cc(C)cc(C(=O)NC(CC(N)=O)c2ccc(NC3CCCC3)c([N+](=O)[O-])c2)c1 (stereo not shown),13.2%
2,CCOc1ccccc1CNC(=O)CCC(=O)N1Cc2ccccc2Oc2ncccc21,-3.62%
3,CCc1cc2cc(C(=O)N3CCN(Cc4ccccc4)CC3)sc2s1,-36.7%
4,Cc1nc2ccccc2c(=O)n1-c1cc(F)ccc1F,8.31%
5,C/C(=N/OC(=O)CC(C)C)c1cc(-c2ccc(Cl)cc2)no1,15%
6,CN1CCN(c2nc(-c3ccc(Br)cc3)nnc2-c2ccccc2)CC1,-63.5%
7,Cc1ccc(N2C(=O)CC(Sc3ncn[nH]3)C2=O)cc1C (stereo not shown),14.2%
8,CN1CCOCCOc2ccccc2OCCOCC1,7.5%
9,CC(=O)c1ccc(S(=O)(=O)NCC(=O)N2CCN(C/C=C/c3ccccc3)CC2)cc1,-38.7%
10,Clc1ccc2oc(SCc3cccnc3)nc2c1,-16.2%
11,Cc1cc(C)cc(OCc2ccc(C(=O)NC3CCOC3=O)o2)c1 (stereo not shown),15.9%
12,O=C(CCC1CCCN(Cc2ccncc2)C1)NCc1ccc(F)c(F)c1 (stereo not shown),-13.6%
13,O=C(NCCO)C(=O)NCC1OCCCN1S(=O)(=O)c1cc(F)ccc1F (stereo not shown),13.6%
14,NC(=O)NC(=O)CSc1nc2cc([N+](=O)[O-])ccc2n1-c1cccc(C(F)(F)F)c1,-57.7%
15,Cc1ccc(C(=O)N/C(=C\c2ccccc2)C(=O)OCc2ccccc2)cc1,-50.7%
16,Cn1ccs/c1=N\S(=O)(=O)c1ccc(C(C)(C)C)cc1,-11.5%
17,COc1cccc(-c2nn(CCC#N)cc2C(=O)Nc2ccccc2Cl)c1,5.09%
18,Cc1cccc(-n2cc(CN3CCCN(C=O)CC3)c(-c3cccc(F)c3)n2)c1,-10.8%
19,CCCc1c(C)nc2ccc(OC)cc2c1SCCC(=O)O,10.4%
20,Cc1ccc(CN2CCC(c3cc(-c4cccs4)n[nH]3)CC2)cc1,-82.1%
21,CS(=O)(=O)N(Cc1ccccc1)c1ccc(C(=O)Nc2ccccc2Sc2ccccc2)cc1,1.8%
22,Cc1ccccc1-n1nc2c(c1NC(=O)c1ccc(Br)o1)CSC2,-7.03%
